Test results from PubChem BioAssay (NCI).
This is part of a sample that, as a whole, favours compounds with a hit. Of some 83,000 tested, about 20% had one in any assay.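 Compound tested at a single concentration for 48 hours in 96-well plates; a percent growth value below 10 was scored as active.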 Active and inactive are the calls of the source.

What was measured:
Test in all cases: NCI-60 one-dose screen, 48 h (100 = growth as untreated, 0 = no growth, -100 = all killed)
Conditions in all cases: 10 µM unless noted
SR leukemia = tested on: SR leukemia
RPMI-8226 leukemia = tested on: RPMI-8226 leukemia
OVCAR-8 ovarian = tested on: OVCAR-8 ovarian
OVCAR-5 ovarian = tested on: OVCAR-5 ovarian
OVCAR-4 ovarian = tested on: OVCAR-4 ovarian
SK-OV-3 ovarian = tested on: SK-OV-3 ovarian
IGROV1 ovarian = tested on: IGROV1 ovarian
OVCAR-3 ovarian = tested on: OVCAR-3 ovarian
HS 578T breast = tested on: HS 578T breast
NCI/ADR-RES ovarian = tested on: NCI/ADR-RES ovarian

Measured: growth

CC1=C2[C@@H](CC1)[C@]1(C)O[C@@](c3ccccc3)(C[C@H]1OC(=O)CO)[C@H]2OC(=O)/C=C/c1ccccc1
active: OVCAR-4 ovarian 5.56% | HS 578T breast -10.2% | NCI/ADR-RES ovarian 2.86%
inactive: SR leukemia 68.8% | RPMI-8226 leukemia 77.7% | OVCAR-8 ovarian 10.3% | OVCAR-5 ovarian 108% | SK-OV-3 ovarian 119% | IGROV1 ovarian 108% | OVCAR-3 ovarian 97.6%

COc1cc(OC)c(C(=O)C(CN(C)C)CN(C)C)cc1OC
active: SR leukemia -49.3% | RPMI-8226 leukemia -18.1% | OVCAR-3 ovarian 1.07%
inactive: OVCAR-8 ovarian 104% | OVCAR-5 ovarian 110% | OVCAR-4 ovarian 54.1% | SK-OV-3 ovarian 85.1% | IGROV1 ovarian 109% | HS 578T breast 108% | NCI/ADR-RES ovarian 94.3%

Fc1cc(Nc2ccc3c(OCCCN4CCOCC4)cccc3n2)ccc1Cl
active: RPMI-8226 leukemia 4.49%
inactive: SR leukemia 10.7% | OVCAR-8 ovarian 73.5% | OVCAR-5 ovarian 33.5% | OVCAR-4 ovarian 53.1% | SK-OV-3 ovarian 67.7% | IGROV1 ovarian 36.2% | OVCAR-3 ovarian 65.1% | HS 578T breast 40.1% | NCI/ADR-RES ovarian 48.5%

C=C(C)[C@@H]1CCC[C@]2(C(=O)O)CC[C@]3(C)[C@@H](CC[C@@H]4[C@@]5(C)C/C(=C/c6ccncc6)C(=O)C(C)(C)[C@@H]5CC[C@]43C)[C@@H]12
active: SR leukemia 3.51% | RPMI-8226 leukemia -9.5%
inactive: OVCAR-8 ovarian 24.9% | OVCAR-5 ovarian 47.9% | OVCAR-4 ovarian 28.4% | SK-OV-3 ovarian 78% | IGROV1 ovarian 22.6% | OVCAR-3 ovarian 11.5% | HS 578T breast 53% | NCI/ADR-RES ovarian 37.5%

NS(=O)(=O)c1ccc(C(=O)NN2C(=O)c3c(Br)c(Br)c(Br)c(Br)c3C2=O)cc1
inactive: SR leukemia 94.5% | RPMI-8226 leukemia 102% | OVCAR-8 ovarian 106% | OVCAR-5 ovarian 107% | OVCAR-4 ovarian 104% | SK-OV-3 ovarian 116% | IGROV1 ovarian 104% | OVCAR-3 ovarian 105% | HS 578T breast 94.6% | NCI/ADR-RES ovarian 110%

CC(=O)ON1CCCC(P(=O)(OCCSC(=O)C(C)(C)C)OCCSC(=O)C(C)(C)C)C1=O (stereo not given)
active: SR leukemia 6.15% | RPMI-8226 leukemia -17.3%
inactive: OVCAR-8 ovarian 10.7% | OVCAR-5 ovarian 89.2% | OVCAR-4 ovarian 29.7% | SK-OV-3 ovarian 38.6% | IGROV1 ovarian 16.3% | OVCAR-3 ovarian 10.4% | HS 578T breast 19.6% | NCI/ADR-RES ovarian 13.2%

COC(=O)/C=C1/SC(=Nc2ccc([N+](=O)[O-])cc2)N(CCc2c[nH]c3ccc(O)cc23)C1=O
inactive: OVCAR-8 ovarian 38.4% | OVCAR-5 ovarian 86.4% | OVCAR-4 ovarian 45.1% | SK-OV-3 ovarian 61.3% | IGROV1 ovarian 42.6% | OVCAR-3 ovarian 50.9% | HS 578T breast 47.5% | NCI/ADR-RES ovarian 43.9%
active: SR leukemia -22.5% | RPMI-8226 leukemia 8.49%

CC1(C)CC[C@]2(C(=O)N[C@H](CO)Cc3ccccc3)CC[C@]3(C)C(=CC[C@@H]4[C@@]5(C)CCCNC(C)(C)[C@@H]5CC[C@]43C)[C@@H]2C1
inactive: RPMI-8226 leukemia 36% | OVCAR-8 ovarian 97% | OVCAR-5 ovarian 101% | OVCAR-4 ovarian 87.7% | SK-OV-3 ovarian 100% | IGROV1 ovarian 65.1% | OVCAR-3 ovarian 97.3% | HS 578T breast 85.6% | NCI/ADR-RES ovarian 85.6%
active: SR leukemia -5.95%

COc1cc(C(=O)c2c(-c3ccccc3)oc3c(OC)cccc23)cc(OC)c1OC
active: SR leukemia 6.57% | OVCAR-3 ovarian -13.2% | HS 578T breast 2.09%
inactive: RPMI-8226 leukemia 17.6% | OVCAR-8 ovarian 17.2% | OVCAR-5 ovarian 39.8% | OVCAR-4 ovarian 32.3% | SK-OV-3 ovarian 44.2% | IGROV1 ovarian 12.3% | NCI/ADR-RES ovarian 11.9%

CC(C)(C)n1cc(-c2ccnc(NCCNS(=O)(=O)c3ccc(O)cc3)c2)c(-c2cccc(O)c2)n1
inactive: SR leukemia 88% | RPMI-8226 leukemia 80% | OVCAR-8 ovarian 96% | OVCAR-5 ovarian 97.1% | OVCAR-4 ovarian 94.1% | SK-OV-3 ovarian 116% | IGROV1 ovarian 112% | OVCAR-3 ovarian 114% | HS 578T breast 97.6% | NCI/ADR-RES ovarian 107%

CCc1ccc(CCC(=O)Nc2ncc(Cc3cc(Cl)ccc3Cl)s2)o1
inactive: SR leukemia 15.3% | RPMI-8226 leukemia 12.3% | OVCAR-8 ovarian 19.2% | OVCAR-5 ovarian 24.5% | OVCAR-4 ovarian 50.3% | SK-OV-3 ovarian 34% | IGROV1 ovarian 23.5%
active: OVCAR-3 ovarian -2.36% | HS 578T breast 7.65% | NCI/ADR-RES ovarian -3.44%

Cc1cc(Nc2ccc(C(=O)N3CCCC3)cc2)nc(NCCCNc2ccnc3cc(Cl)ccc23)n1
inactive: SR leukemia 19.1% | RPMI-8226 leukemia 74.8% | OVCAR-8 ovarian 108% | OVCAR-5 ovarian 103% | OVCAR-4 ovarian 70% | SK-OV-3 ovarian 101% | IGROV1 ovarian 76.2% | OVCAR-3 ovarian 90.3% | HS 578T breast 92.3% | NCI/ADR-RES ovarian 99.8%

O=c1nc(-c2ccccc2)c2cc(-c3ccc(C(F)(F)F)nc3)ccc2[nH]1
inactive: SR leukemia 93.2% | RPMI-8226 leukemia 91.3% | OVCAR-8 ovarian 106% | OVCAR-5 ovarian 97.6% | OVCAR-4 ovarian 108% | SK-OV-3 ovarian 105% | IGROV1 ovarian 111% | OVCAR-3 ovarian 96% | HS 578T breast 95.7% | NCI/ADR-RES ovarian 98.4%

Cc1ccc2c(-n3nc(C#N)c(C#N)c3N)cc(=O)[nH]c2c1
inactive: SR leukemia 90.5% | RPMI-8226 leukemia 101% | OVCAR-8 ovarian 85.9% | OVCAR-5 ovarian 99.2% | OVCAR-4 ovarian 89% | SK-OV-3 ovarian 74.5% | IGROV1 ovarian 64.1% | OVCAR-3 ovarian 91.2% | HS 578T breast 107% | NCI/ADR-RES ovarian 110%

O=C(NNc1cnccn1)c1nc2cc(F)ccc2n2cccc12
inactive: RPMI-8226 leukemia 12% | OVCAR-8 ovarian 15.7% | OVCAR-5 ovarian 31.2% | SK-OV-3 ovarian 18.4% | HS 578T breast 60.6%
active: SR leukemia 3.73% | OVCAR-4 ovarian -9.11% | IGROV1 ovarian 9.25% | OVCAR-3 ovarian 3.83% | NCI/ADR-RES ovarian 0.226%

CC(C)N1C(=O)/C(=c2\sc3n(c2=O)C2C(NN=3)N(C)C(=O)N2C)c2ccccc21 (stereo not given)
inactive: SR leukemia 23.3% | RPMI-8226 leukemia 94.5% | OVCAR-8 ovarian 79.6% | OVCAR-5 ovarian 84.6% | OVCAR-4 ovarian 85% | SK-OV-3 ovarian 76.3% | IGROV1 ovarian 53.2% | OVCAR-3 ovarian 20.7% | HS 578T breast 41.7% | NCI/ADR-RES ovarian 51.5%

CN(C)c1ccc(-c2nc(-c3ccccc3)c(-c3ccccc3)[nH]2)cc1
inactive: SR leukemia 88.2% | RPMI-8226 leukemia 90% | OVCAR-8 ovarian 96.9% | OVCAR-5 ovarian 122% | OVCAR-4 ovarian 94% | SK-OV-3 ovarian 83.1% | IGROV1 ovarian 91.6% | OVCAR-3 ovarian 114% | HS 578T breast 103% | NCI/ADR-RES ovarian 95%

Cc1cccc(N2CCC(=O)NC2=S)c1
inactive: SR leukemia 121% | RPMI-8226 leukemia 117% | OVCAR-8 ovarian 99.9% | OVCAR-5 ovarian 105% | OVCAR-4 ovarian 107% | SK-OV-3 ovarian 107% | IGROV1 ovarian 103% | OVCAR-3 ovarian 110% | HS 578T breast 107% | NCI/ADR-RES ovarian 105%

Cc1ccc(Cl)cc1NC(=O)c1sc2nc3c(cc2c1N)C(=O)CCC3
inactive: SR leukemia 68.9% | RPMI-8226 leukemia 95.1% | OVCAR-8 ovarian 90% | OVCAR-5 ovarian 94.2% | OVCAR-4 ovarian 90.1% | SK-OV-3 ovarian 42.4% | IGROV1 ovarian 75.7% | OVCAR-3 ovarian 22.1% | HS 578T breast 60.9% | NCI/ADR-RES ovarian 43.8%

CC(=O)O[C@H]1C[C@@H]2C(C)(C)C(=O)CC[C@@]2(C)c2ccc(C(C)C)cc21
inactive: SR leukemia 105% | RPMI-8226 leukemia 108% | OVCAR-8 ovarian 101% | OVCAR-5 ovarian 119% | OVCAR-4 ovarian 104% | SK-OV-3 ovarian 109% | IGROV1 ovarian 101% | OVCAR-3 ovarian 102% | HS 578T breast 102% | NCI/ADR-RES ovarian 108%

COc1ccc(C(=O)N2c3ccccc3Sc3ccccc32)c(C(F)(F)F)c1
active: OVCAR-3 ovarian -1.95% | NCI/ADR-RES ovarian 2.91%
inactive: SR leukemia 16.3% | RPMI-8226 leukemia 14.2% | OVCAR-8 ovarian 14.9% | OVCAR-5 ovarian 44.6% | OVCAR-4 ovarian 47.1% | SK-OV-3 ovarian 34.4% | IGROV1 ovarian 37.9% | HS 578T breast 24.3%

N#C/C(=C\C=C\c1ccc(-c2cc(Cl)ccc2Cl)o1)c1nc2ccccc2s1
inactive: SR leukemia 92.7% | RPMI-8226 leukemia 96.5% | OVCAR-8 ovarian 96.4% | OVCAR-5 ovarian 102% | OVCAR-4 ovarian 98.9% | SK-OV-3 ovarian 76.8% | IGROV1 ovarian 70.6% | OVCAR-3 ovarian 105% | HS 578T breast 100% | NCI/ADR-RES ovarian 100%

CCn1cc(CNc2ccc(C(=O)Nc3cc4cc(OC)c(OC)cc4c(C)n3)cc2)cn1
inactive: SR leukemia 12.2% | RPMI-8226 leukemia 34.7% | OVCAR-8 ovarian 28% | OVCAR-5 ovarian 93.1% | OVCAR-4 ovarian 46.5% | SK-OV-3 ovarian 56.8% | IGROV1 ovarian 73% | OVCAR-3 ovarian 54.8% | HS 578T breast 70.3% | NCI/ADR-RES ovarian 35.5%

CCN1C(=O)N(CC)C2C1NN=c1s/c(=C\c3ccc(C(F)(F)F)cc3)c(=O)n12 (stereo not given)
active: RPMI-8226 leukemia 9.95% | OVCAR-8 ovarian -2.79% | OVCAR-3 ovarian 3.24% | NCI/ADR-RES ovarian 2.84%
inactive: SR leukemia 12.2% | OVCAR-5 ovarian 26.7% | OVCAR-4 ovarian 46% | SK-OV-3 ovarian 36.5% | IGROV1 ovarian 18.7% | HS 578T breast 18.4%

CCOC(=O)C(=Cc1ccc(-c2ccccc2)cc1)C(=O)OCC
inactive: OVCAR-8 ovarian 19.7% | OVCAR-5 ovarian 71% | OVCAR-4 ovarian 75.5% | SK-OV-3 ovarian 95.6% | IGROV1 ovarian 50.5% | OVCAR-3 ovarian 52.8% | HS 578T breast 39.7% | NCI/ADR-RES ovarian 19.6%
active: SR leukemia 4.01% | RPMI-8226 leukemia -3.52%

Fc1ccc(Cn2cc(CSc3nc4ccccc4o3)nn2)cc1
inactive: SR leukemia 103% | RPMI-8226 leukemia 105% | OVCAR-8 ovarian 102% | OVCAR-5 ovarian 100% | OVCAR-4 ovarian 98.9% | SK-OV-3 ovarian 91.3% | IGROV1 ovarian 98.8% | OVCAR-3 ovarian 98.5% | HS 578T breast 105% | NCI/ADR-RES ovarian 109%
